Consider 40 compounds from PubChem BioAssay (Tox21).

“And” between values parts separate entries of the source, which are not always exact repeats. Equal values may be shown once. Records with an inconclusive call do not appear. Where a call stands in place of a potency, no number is given. A structure can be active in one record and inactive in another. The source made the active and inactive calls. The call rests on the fitted dose curve; in most records, active means well fitted cell-killing curve with a large enough effect in the repeat runs; inconclusive means weak or mixed curves, or effect the other way; inactive means flat fitted curve, though single readings scatter.
Potency means the concentration at half of the fitted maximal effect.

The nature of the test: Caspase-3/7 induction in HepG2 cells by small molecules, qHTS cell viability counter screen (AID 1346981). Further: nearly all actives have a fitted effect of over 30% in size. As to conditions: CellTiter-Fluor fluorescence, 17 h; series mostly up to 92.4 µM. From the text: U.S. Tox21 Program National Center for Advancing Translational Sciences [NCATS] NIH Chemical Genomics Center [NCGC] U.S. Environmental Protection Agency [EPA] National Institutes of Environmental Health Sciences [NIEHS] National Toxicology Program [NTP] U.S. Food and Drug Administration [FDA] Tox21 Assay Overview: Apoptosis is a process of programmed cell death and plays a central role in the development of multicellular organisms. It is a highly regulated process and induces cell death by activating caspases, which are the members of cysteine aspartic acid-specific protease (caspase) family. Caspases involved in apoptosis are classified by their mechanism of action as initiator caspases (caspase-2, -8, -9 and -10) and executioner caspases (caspase-3, -6, and -7). Inhibition of apoptosis results in number of cancers, autoimmune diseases, inflammatory diseases and viral infection. To identify small molecule compounds that induce apoptosis, a homogeneous, luminescent Caspase-Glo 3/7 assay was used. Wild type HepG2 cells were used to screen Tox21 libraries for identifying caspase-3/7 activity inducers. Also cytotoxicity of the compounds was tested in parallel by measuring the cell viability using CellTiter-Fluor assay system in the same wells.
Tox21 Assay Protocol Summary: HepG2 cells were dispensed at 2,000 per well in 5uL of culture medium into white solid bottom 1536-well plates (Corning Life Sciences, Corning, NY) using a Multidrop Combi (Thermo Scientific, Waltham, MA) dispenser. The assay plates were incubated at 37 C and 5% CO2 for 5hr, and then 23nL of compounds dissolved in DMSO and positive control were transferred using a Pintool station ([…], San Diego, CA). The assay plates were incubated at 37C and 5% CO2 for 17hr. For cytotoxicity read, after 16hr incubation at 37C, 1uL CellTiter-Fluor reagent (Promega Corporation, Madison, WI) was added to each well of the assay plates using Flying Reagent Dispenser (FRD, Aurora Discovery, San Diego, CA). After 1hr incubation at 37C and 5% CO2, the fluorescence signal was quantified using a ViewLux plate reader (PerkinElmer, Shelton, CT).
For the compound `O=C(O)c1ccccc1O`, the Potency result is “inactive”.
Next, `C[N+](C)(C)Cc1ccccc1`: “inactive”.
Next, `CCCCCCn1cc[n+](C)c1`: “inactive”; `CCCCCC[n+]1ccccc1`: “inactive”; `C1CCC(NC2CCCCC2)CC1`: “inactive”.
Turning to `O=C(O)CC(O)(CC(=O)O)C(=O)O`, the Potency entry is “inactive”.
Next, `O=[N+]([O-])c1ccccc1O`: “inactive”; `CCNc1nc(Cl)nc(NCC)n1`: “inactive”; `Cc1cc(Cl)ccc1N`: “inactive”.
Next, `CCC[N+]1(C)CCCCC1`: “inactive”; `N#CS`: “inactive”; `COc1ccc(N)cc1`: “inactive”.
Next, `O=[N+]([O-])O`: “inactive”.
As to `CCCC[N+]1(C)CCCC1`, the Potency entry was “inactive”.
Then `C=CCOC(Cn1ccnc1)c1ccc(Cl)cc1Cl` (stereo not given), with “inactive”; and `CCCC[n+]1ccc(C)cc1`, with “inactive and 19.4 µM (active)”; and `CCCCCCCCCCn1cc[n+](C)c1`, with “inactive”.
Next, `COc1ccccc1N`: “inactive”.
Then `CN(C)[C@@H]1C(=O)C(C(N)=O)=C(O)[C@@]2(O)C(=O)C3=C(O)c4c(O)cccc4[C@@](C)(O)[C@H]3[C@H](O)[C@@H]12`, with “inactive”.
Turning to `O=P1(N(CCCl)CCCl)NCCCO1` (stereo not given), the Potency entry was “inactive”.
Regarding `CCCCn1cc[n+](C)c1`, the Potency entry was “inactive”.
`Nc1ccccc1`: the Potency entry was “inactive”.
On to `COCC(=O)N(c1c(C)cccc1C)C(C)C(=O)OC` (stereo not given), for which the Potency result was “inactive”.
`CCOP(=S)(OCC)Oc1ccc2c(C)c(Cl)c(=O)oc2c1`: the Potency entry is “inactive”.
Then `CC[N+](CC)(CC)CC`, with “inactive”.
Next, `Oc1ccccc1-c1ccccc1`: “inactive”.
Next, `CCCCCCCCCCCCOS(=O)(=O)O`: “inactive”; `CCC[N+]1(C)CCCC1`: “inactive”; `CNC`: “inactive”.
Turning to `Nc1ccc(-c2ccc(N)c(Cl)c2)cc1Cl`, the Potency was 9.04 µM (active) and 54.5 µM (active).
Turning to `CCCC[n+]1ccccc1`, the Potency result is “inactive”.
Then `CC(=O)[O][Hg][c]1ccccc1`, with 5.4 µM (active) and 5.45 µM (active) and 11.9 µM (active); and `O=S(=O)(O)O`, with “inactive”.
For `CC[N+]1(C)CCCC1`, the Potency result is “inactive”.
In the case of `O=c1[nH]c(=O)n(Cl)c(=O)n1Cl`, the Potency entry was “inactive”.
Take `Cc1cc(Cl)ccc1OCC(=O)O`: the Potency entry is “inactive”.
Then `Oc1cccc2cccnc12`, with “inactive”; and `CCn1cc[n+](C)c1C`, with “inactive”; and `CCCC[N+]1(C)CCCCC1`, with “inactive”.
With `CCCn1cc[n+](C)c1`, the Potency entry is “inactive”.
